Test results taken from PubChem BioAssay AID2314 (National Center for Advancing Translational Sciences (NCATS), 2010).
About 37,000 (12%) of roughly 300,000 compounds were called active. The sample holds actives, similar compounds and a random draw of the others, so the mix is not that of the screen. Cut-off read from the data, not from the text of the source: active = max response mostly above about 13% (no sharp cut-off); inactive = mostly below about 14%.

Assay: Cycloheximide Counterscreen for Small Molecule Inhibitors of Shiga Toxin; note: read at 38.3 µM for the half of the compounds with a filed dose; 0% is about no effect
Settings: cell reporter, cycloheximide protein synthesis inhibition counterscreen; stronger effect = higher value

Q: With O=C(c1cc(-c2ccccc2O)on1)N1CCCC1 as the molecule, how does the max response read?
A: 35% (active)

Q: Which max response does the source give for O=C(OCc1ccc(-c2ccccc2)cc1)c1cccc(O)c1 here?
A: 57.7% (active)

Q: Which max response does the source give for CC(=O)CCC(=O)c1ccc2ccccc2c1 here?
A: 48.4% (active)

Q: For CC1CC(C)CN(CCCNC(=O)Cn2ncc3c([nH]c4ccccc43)c2=O)C1 (stereo not drawn), which max response is on record?
A: -2.29% (inactive)

Q: Which max response does the source give for O=C(NC(=O)c1cc(OCC(F)(F)F)ccc1OCC(F)(F)F)Nc1ccccc1 here?
A: 8.68% (active)

Q: Which max response does the source give for COc1ccc(CCNC(=O)CS(=O)(=O)Cc2nc(-c3ccc(C)cc3)oc2C)cc1OC here?
A: -4.16% (inactive)

Q: With CCOC(=O)N1CCN(C(=O)COCc2cc(-c3ccc4c(c3)OCO4)on2)CC1 as the molecule, how does the max response read?
A: 9.44% (inactive)

Q: For CC(NC(=S)Nc1ccccc1)C(c1cccs1)N1CCOCC1 (stereo not drawn), which max response is on record?
A: -0.819% (inactive)

Q: Which max response does the source give for COc1cc(N2C(=O)CSC2=S)cc(OC)c1OC here?
A: -3.84% (inactive)

Q: For COc1ccccc1N1CCN(S(=O)(=O)c2ccc(Cl)cc2)CC1, which max response is on record?
A: -4.44% (inactive)

Q: Which max response does the source give for CN(C(=O)c1cccc(OC2CCN(S(=O)(=O)N(C)C)CC2)c1)C1CCOC1 (stereo not drawn) here?
A: 16.6% (inactive)

Q: For N#CCc1ccc(NC(=O)c2ccccc2C(=O)Nc2ccc(CC#N)cc2)cc1, which max response is on record?
A: 21.8% (active)

Q: Which max response does the source give for O=C(Nc1cccc([N+](=O)[O-])c1)Nn1cnnc1 here?
A: 3.77% (inactive)

Q: With Cc1nc(C(=O)NCc2ccccc2)sc1C1(C)CC(c2cccnc2)=NO1 (stereo not drawn) as the molecule, how does the max response read?
A: -3.23% (inactive)

Q: For COc1ccc(CCNC(=O)CCC(=O)NC2CCCCC2)cc1OC, which max response is on record?
A: -1.91% (inactive)

Q: With COC(=O)c1c(C)oc(C)c1S(=O)(=O)Nc1ccc(C(C)C)cc1 as the molecule, how does the max response read?
A: -1.83% (inactive)

Q: Which max response does the source give for NC(=O)c1cc2ccccc2o/c1=N/NC(=O)c1cccc(F)c1 here?
A: 8.31% (inactive)

Q: With CC(C)c1ccc(NC(=S)NC2CC3C=CC2C3)cc1 (stereo not drawn) as the molecule, how does the max response read?
A: 51.4% (active)

Q: For Cc1ccc(Cl)cc1N1CCN(C(=O)c2cccc3c(=O)c(C)c(-c4ccccc4)oc23)CC1, which max response is on record?
A: 3.64% (inactive)

Q: With C#CCNc1ccc(C(=O)OCC)cc1 as the molecule, how does the max response read?
A: 31.8% (active)

Q: Which max response does the source give for O=Cc1ccc(Oc2cccc(C(F)(F)F)c2)nc1 here?
A: 15% (inactive)

Q: With Cc1nccc(-c2ccc(-n3c(C)ccc3C)cc2)n1 as the molecule, how does the max response read?
A: 1.97% (inactive)

Q: Which max response does the source give for O=C(CCCC(=O)N1CCN(c2cccc(Cl)c2)CC1)c1ccccc1 here?
A: 19.7% (active)

Q: Which max response does the source give for c1coc(CNc2ncnc3ccccc23)c1 here?
A: -1.39% (inactive)

Q: Which max response does the source give for COC(=O)c1cc2c(ccn2C)n1C here?
A: -8.1% (inactive)

Q: With CCOC(=O)c1sc(C)c2c1NC(C)(c1cccc3ccccc13)NC2=O (stereo not drawn) as the molecule, how does the max response read?
A: 0.788% (inactive)

Q: Which max response does the source give for CCOc1ccc(NC(=O)CN2CCN(CC(=O)Nc3ccc(OC)cc3)CC2)cc1 here?
A: -1.52% (inactive)

Q: Which max response does the source give for Cn1c(SCC(=O)N2CCOCC2)nnc1-c1ccc(NC(=O)c2ccccc2F)cc1 here?
A: -4.11% (inactive)

Q: For C/C=C/C(=O)OCc1csc(CC(=O)Nc2ccccc2C)n1, which max response is on record?
A: 7.73% (inactive)

Q: For Cc1c(Cl)cccc1NC(=O)CCC(=O)N/N=C/c1ccco1, which max response is on record?
A: -1.66% (inactive)

Q: With CN(C)CCCn1c(SCc2ccc(Cl)cc2)nnc1-c1ccncc1 as the molecule, how does the max response read?
A: -2.48% (inactive)

Q: With CC(Sc1nnc(COc2ccccc2)n1-c1ccccc1)C(=O)O (stereo not drawn) as the molecule, how does the max response read?
A: -3.12% (inactive)

Q: With O=C(Cn1cc(/C=N/NC(=O)c2cccc(C(F)(F)F)c2)c2ccccc21)Nc1ccc(F)cc1 as the molecule, how does the max response read?
A: 2.04% (inactive)

Q: For Cc1nc(C)c(-c2nnc(-c3cccc(S(=O)(=O)N(C)C)c3)o2)cc1C(=O)NN, which max response is on record?
A: -1.43% (inactive)

Q: For Cc1ccc(NC(=S)N(CCCN2CCC(C)CC2)Cc2ccco2)cc1, which max response is on record?
A: -1.16% (inactive)

Q: For COc1ccc(OC)c(CCNC(=O)CCn2ccc3cc(S(=O)(=O)N4CCCC4)ccc32)c1, which max response is on record?
A: -1.39% (inactive)

Q: With O=C(O)c1c(NC(=O)N2CCCC2)sc2c1CCCC2 as the molecule, how does the max response read?
A: 25.7% (active)

Q: For COC(=O)CC1=NN(c2ccccc2)C(=O)C1, which max response is on record?
A: -2% (inactive)

Q: With COc1ccc(Cc2nnc(SC)[nH]c2=O)cc1 as the molecule, how does the max response read?
A: 4.91% (inactive)

Q: With Cc1nc2ccccc2cc1OCc1ccc(F)cc1 as the molecule, how does the max response read?
A: 37.2% (active)

Q: Which max response does the source give for COCC(C)n1c(C)cc(C(=O)COc2ccc(C)nc2[N+](=O)[O-])c1C (stereo not drawn) here?
A: 8.12% (inactive)

Q: For Cc1cc(C)c2nc(NC(=O)c3ccc4c(c3)OCO4)sc2c1, which max response is on record?
A: -3.86% (inactive)

Q: With CCCCCCCCCCOC(=O)Cn1c(COc2ccc(C)cc2)[n+](C)c2ccccc21 as the molecule, how does the max response read?
A: -4.67% (inactive)

Q: Which max response does the source give for CCOc1cc(NC(=O)c2ccco2)c(OCC)cc1NC(=O)COc1ccccc1 here?
A: -3.22% (inactive)

Q: Which max response does the source give for Cc1ccc(C(=O)CSc2nnc(Cn3nnc4ccccc43)n2C)cc1 here?
A: -0.925% (inactive)

Q: For Cc1ccc(-c2noc(-c3ccccc3C(=O)NCC3CCCO3)n2)cc1 (stereo not drawn), which max response is on record?
A: 27.2% (active)

Q: With COc1ccc(C2Nc3ccccc3C(=O)N2Cc2ccccc2)cc1Cn1nnc2ccccc21 (stereo not drawn) as the molecule, how does the max response read?
A: -1.8% (inactive)

Q: With N#C/C(=C/c1ccc(N2CCCCC2)o1)C(=O)NCCc1c[nH]c2ccccc12 as the molecule, how does the max response read?
A: -3.38% (inactive)

Q: With NC(=O)c1ccc(NC(=O)COC(=O)c2c3c(nc4ccccc24)/C(=C\c2ccc4c(c2)OCO4)CCC3)cc1 as the molecule, how does the max response read?
A: 38.8% (active)

Q: Which max response does the source give for Cc1ccc2c(c1)C1CN(C)CCC1N2C(=S)Nc1ccc(Cl)cc1Cl (stereo not drawn) here?
A: -1.23% (inactive)

Q: Which max response does the source give for CCn1ccnc1CNC(=O)CC1C(=O)NCCN1CCCc1ccccc1 (stereo not drawn) here?
A: -2.05% (inactive)

Q: Which max response does the source give for Cc1cccc(C(=O)OCC(=O)Nc2sc3c(c2C#N)CCC3)c1 here?
A: -3.19% (inactive)

Q: With COc1ccc(NC(=O)c2cc(-c3ccc(C)cc3)on2)cc1 as the molecule, how does the max response read?
A: 2.42% (inactive)

Q: Which max response does the source give for Cc1ccc(CNC(=O)CSc2nnc3c(n2)[nH]c2ccc(F)cc23)cc1 here?
A: -7.47% (inactive)

Q: For CC1CN(C(=S)Nc2cccc(F)c2)CC(C)O1 (stereo not drawn), which max response is on record?
A: -2.61% (inactive)

Q: With COc1ccc(NC(=O)c2cccc3c2C(=O)N(CC2CCCO2)C3)cc1OC (stereo not drawn) as the molecule, how does the max response read?
A: 1.17% (inactive)

Q: Which max response does the source give for COc1ccccc1C(=O)N/C(=C/c1ccc2c(c1)OCO2)C(=O)Nc1cccc(C(=O)O)c1 here?
A: -2.49% (inactive)

Q: For Cc1ccc(-c2csc(NC(=O)Cc3cccs3)n2)cc1C, which max response is on record?
A: 12.4% (inactive)

Q: For COC(=O)c1ccc(CSc2nnc(N)s2)o1, which max response is on record?
A: 12.5% (active)

Q: Which max response does the source give for COc1ccc(OCc2nnc3n2N=C(c2ccccc2)C(CC(=O)O)S3)cc1 (stereo not drawn) here?
A: -4.15% (inactive)

Q: With CC1(C)O[C@@H]2C[C@@H]3[C@H]4C[C@@H](F)C5=CC(=O)C=C[C@]5(C)[C@@]4(F)[C@@H](O)C[C@]3(C)[C@]2(C(=O)CO)O1 as the molecule, how does the max response read?
A: 7.66% (inactive)

Q: With CSc1ccccc1NC(=O)Cc1ccc(Br)cc1 as the molecule, how does the max response read?
A: -3.62% (inactive)

Q: For Cc1ccc(C2=C/C(=C\c3cccnc3)C(=O)O2)cc1, which max response is on record?
A: -1.01% (inactive)
